Measurements reported in PubChem BioAssay (EPA / NIEHS).
Inconclusive results are not listed. The source made the active and inactive calls. Rule for the calls, unless noted: active = hit-call score of the fitted dose curve at least 0.9, where 1 is the maximum; inconclusive = response in the unintended direction; inactive = score below 0.9.

How the values were obtained:
TIMP1, TIMP1 (gene 7076) = assay: LTEA_HepaRG_TIMP1: Life Technologies and Expression Analysis (LTEA) Assay for TIMP1 using HepaRG (AID 2283534; active = hit-call score of the fitted dose curve at least 0.9, where 1 is the maximum; inactive = score below 0.9); details: mRNA level, 48 h; actives raise or lower the signal
Method in brief: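 Readout is TIMP1 mRNA level measured by qRT-PCR and normalized to three housekeeping genes. Human HepaRG cells were treated for 48 h in duplicate at eight concentrations up to 100 uM (0.5% DMSO); gain or loss fitted against DMSO.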

[1] = read-out: Tumor necrosis factor receptor 1 (TNFRSF1A), TNFRSF1A (gene 7132); assay: LTEA_HepaRG_TNFRSF1A: Life Technologies and Expression Analysis (LTEA) Assay for Tumor necrosis factor receptor 1 (TNFRSF1A) using HepaRG (AID 2283535; active = hit-call score of the fitted dose curve at least 0.9, where 1 is the maximum; inactive = score below 0.9); details: mRNA level, 48 h; actives raise or lower the signal
Method in brief: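 Read-out is TNFRSF1A transcript level by TaqMan qRT-PCR, normalized to three housekeeping genes, scored as gain or loss of signal versus 0.5% DMSO. Human HepaRG cells received test chemicals for 48 h at up to 100 uM (half-log series).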

[2] = read-out: Thyroid Hormone Responsive (THRSP), THRSP (gene 7069); assay: LTEA_HepaRG_THRSP: Life Technologies and Expression Analysis (LTEA) Assay for Thyroid Hormone Responsive (THRSP) using HepaRG (AID 2283536; active = hit-call score of the fitted dose curve at least 0.9, where 1 is the maximum; inactive = score below 0.9); details: mRNA level, 48 h; actives raise or lower the signal
Method in brief: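 qRT-PCR read-out (Fluidigm TaqMan), housekeeping-normalized (ACTB/GAPDH/POLR2A). HepaRG, 48 h chemical exposure, 8-pt half-log series from 100 uM in 0.5% DMSO, duplicates. Bidirectional curve fit vs 0.5% DMSO baseline.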

[3] = read-out: UDP glucuronosyltransferase (UGT1A1), UGT1A1 (gene 54658); assay: LTEA_HepaRG_UGT1A1: Life Technologies and Expression Analysis (LTEA) Assay for UDP glucuronosyltransferase (UGT1A1) using HepaRG (AID 2283538; active = hit-call score of the fitted dose curve at least 0.9, where 1 is the maximum; inactive = score below 0.9); details: mRNA level, 48 h; actives raise or lower the signal
Method in brief: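 mRNA induction or loss of UGT1A1, by TaqMan qRT-PCR, in duplicate HepaRG wells after 48 h exposure to half-log dilutions topping at 100 uM; DMSO (0.5%) served as baseline.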

[4] = read-out: UDP glucuronosyltransferase (UGT1A6), UGT1A6 (gene 54578); assay: LTEA_HepaRG_UGT1A6: Life Technologies and Expression Analysis (LTEA) Assay for UDP glucuronosyltransferase (UGT1A6) using HepaRG (AID 2283539; active = hit-call score of the fitted dose curve at least 0.9, where 1 is the maximum; inactive = score below 0.9); details: mRNA level, 48 h; actives raise or lower the signal
Method in brief: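 HepaRG, 48 h post-plating switch to serum-free induction medium; chemical 48 h, 100 uM top, half-log x8, duplicate, 0.5% DMSO. Phenobarbital 1mM induction control. UGT1A6 mRNA by TaqMan qRT-PCR; gain/loss fit vs DMSO.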

[5] = read-out: X-box binding protein 1 (XBP1), XBP1 (gene 7494); assay: LTEA_HepaRG_XBP1: Life Technologies and Expression Analysis (LTEA) Assay for X-box binding protein 1 (XBP1) using HepaRG (AID 2283540; active = hit-call score of the fitted dose curve at least 0.9, where 1 is the maximum; inactive = score below 0.9); details: mRNA level, 48 h; actives raise or lower the signal
Method in brief: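 Transcript levels of XBP1, measured by qRT-PCR and normalised to three housekeeping genes, were fitted bidirectionally relative to 0.5% DMSO controls. Human HepaRG cells received eight-point half-log dilutions from 100 uM for 48 h.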

[6] = LTEA_HepaRG_LDH_cytotoxicity: Cytotoxicity Assessment in the Life Technologies and Expression Analysis (LTEA) Assay (AID 2283563);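 for AC50: LDH activity released into spent culture medium as a marker of cell death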
Method in brief: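 Cells were thawed and plated for 48 h. Medium was then replaced with serum-free induction medium. Chemicals (8 half-log points, maximum 100 uM, 0.5% DMSO) were added in duplicate for 48 h, after which spent medium was assayed for LDH.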

[7] = Tanguay_ZF_120hpf_MORT_legacy: (Legacy) Oregon State University Tanguay Lab 120 Hour Post-fertilization zebrafish Assay for Mortality (AID 2283633);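 for AC50: fitted as increase in binary mortality versus DMSO negative control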
Method in brief: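 5D WT zebrafish, chorion removed 4 hpf; 1 embryo/well from 6 hpf; static exposure to 120 hpf, 28C, dark, sealed. Final DMSO 0.64%. Readout: binary mortality, brightfield, 24 + 120 hpf; DMSO as negative control.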

[8] = Tanguay_ZF_120hpf_YSE_legacy: (Legacy) Oregon State University Tanguay Lab 120 Hour Post-fertilization zebrafish Assay for Yolk Sac Edema (AID 2283634);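 for AC50: actives raise the incidence of yolk sac edema above the DMSO baseline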
Method in brief: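 Dechorionate (pronase, 4 hpf) → place one 6 hpf embryo per well → static compound exposure, sealed and foil-covered, 28C, to 120 hpf → record yolk sac edema as present or absent. Final DMSO 0.64%.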

[9] = Tanguay_ZF_120hpf_AXIS_legacy: (Legacy) Oregon State University Tanguay Lab 120 Hour Post-fertilization zebrafish Assay for Body Axis Malformation (AID 2283635)
Method in brief: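 Chorion is removed with pronase at 4 hpf, then single 6 hpf embryos are dosed (final DMSO 0.64%) and held statically at 28C in sealed, foil-covered plates. At 120 hpf body axis malformation is recorded as present or absent.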

[10] = Tanguay_ZF_120hpf_EYE_legacy: (Legacy) Oregon State University Tanguay Lab 120 Hour Post-fertilization zebrafish Assay for Eye Malformation (AID 2283636);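 note: binary presence or absence of eye malformation scored by brightfield in 120 hpf larvae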
Method in brief: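 5D wild-type embryos, pronase-dechorionated at 4 hpf; static exposure 6–120 hpf, 28C, dark; DMSO 0.64% final; 5uM trimethyltin chloride positive control. Binary eye-defect scoring at 120 hpf; dead embryos not scored.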

[11] = read-out: Cellular tumor antigen p53 (Homo sapiens) (UniProt P04637); assay: LTEA_HepaRG_TP53: Life Technologies and Expression Analysis (LTEA) Assay for Tumor Protein P53 (TP53) using HepaRG (AID 2283537; active = hit-call score of the fitted dose curve at least 0.9, where 1 is the maximum; inactive = score below 0.9); details: mRNA level, 48 h; actives raise or lower the signal
Method in brief: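 Differentiated HepaRG cells in serum-free induction medium exposed 48 h in duplicate to 8 half-log concentrations, top 100 uM, 0.5% DMSO. TP53 mRNA by TaqMan qRT-PCR (Fluidigm), normalized to ACTB, GAPDH, POLR2A; fitted bidirectionally versus DMSO.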

[12] = biological target: Cellular tumor antigen p53 (Homo sapiens) (UniProt P04637); assay: TOX21_p53_BLA_p5_ratio: Tox21 HCT-116 p53 Agonism Beta-lactamase Assay, Ratio, Phase 5 (AID 2283599)
Method in brief: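 HCT-116 p53-bla cells (4000/well) plated 5 h, dosed with compound (217-fold DMSO dilution) for 16 h at 37 C; CCF4-AM substrate 2 h at room temperature. Activity is the 460/530 nm emission ratio (405 nm excitation), fitted in gain-of-signal direction versus DMSO.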

[13] = biological target: Cellular tumor antigen p53 (Homo sapiens) (UniProt P04637); assay: TOX21_p53_BLA_p4_ratio: Tox21 HCT-116 p53 Agonism Beta-lactamase Assay, Ratio, Phase 4 (AID 2283601)
Method in brief: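 HCT-116 p53 beta-lactamase reporter cells (4000/well) preincubated 5 h, then compound (217-fold dilution of DMSO stock) for 16 h at 37C. CCF4-AM substrate added 2 h at room temperature; 460/530 nm emission ratio fitted upward versus DMSO.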

[14] = biological target: Cellular tumor antigen p53 (Homo sapiens) (UniProt P04637); assay: TOX21_p53_BLA_p2_ratio: Tox21 HCT-116 p53 Agonism Beta-lactamase Assay, Ratio, Phase 2 (AID 2283592)
Method in brief: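 Plated HCT116 p53-bla cells (4000/well) received compound after 5 h, then 16 h at 37C/5% CO2. CCF4-AM added, 2 h RT. Ratio of 460 to 530 nm emission taken as the p53 reporter signal.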

[15] = biological target: Cellular tumor antigen p53 (Homo sapiens) (UniProt P04637); assay: TOX21_p53_BLA_p3_ratio: Tox21 HCT-116 p53 Agonism Beta-lactamase Assay, Ratio, Phase 3 (AID 2283596)
Method in brief: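 Cells were seeded at 4000/well, rested 5 h at 37C, then dosed with DMSO compound solutions (217-fold dilution) for 16 h. CCF4-AM substrate was loaded for 2 h at room temperature, and the 460/530 nm emission ratio was fitted for gain of signal versus DMSO.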

[16] = TOX21_p53_BLA_p4_viability: Viability Assessment in the Tox21 HCT-116 p53 Agonism Beta-lactamase Assay, Phase 4 (AID 2283597);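 note: hits lower the luminescence signal meaning cytotoxicity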
Method in brief: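 Readout: ATP luminescence (CellTiter-Glo), measured 30 min after reagent addition at RT. The reagent followed a 2 h CCF4-AM incubation, and the cells had been exposed to compound for 16 h at 37C.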

[17] = TOX21_p53_BLA_p2_viability: Viability Assessment in the Tox21 HCT-116 p53 Agonism Beta-lactamase Assay, Phase 2 (AID 2283591);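 note: compound exposure lasted 16 h at 37 °C; actives lower the ATP signal meaning cytotoxicity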
Method in brief: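 HCT116 p53-bla cells, 4000/well, dosed after 5 h plating (217-fold dilution of DMSO stocks) and incubated 16 h at 37C. Viability taken as cellular ATP by CellTiter-Glo luminescence after 30 min RT; signal loss marks cytotoxicity.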

[18] = TOX21_p53_BLA_p3_viability: Viability Assessment in the Tox21 HCT-116 p53 Agonism Beta-lactamase Assay, Phase 3 (AID 2283593);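 note: cells exposed to compound for 16 h before reading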
Method in brief: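 HCT116 cells, 4000/well, dosed 5 h after plating by pin transfer (217-fold dilution from DMSO stock) and incubated 16 h at 37C, 5% CO2. Viability read as ATP luminescence with CellTiter-Glo after 30 min at room temperature.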

[19] = TOX21_p53_BLA_p5_viability: Viability Assessment in the Tox21 HCT-116 p53 Agonism Beta-lactamase Assay, Phase 5 (AID 2283600)
Method in brief: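 Workflow: seed 4000 cells per well, wait 5 h, add compounds (DMSO, 217-fold dilution), incubate 16 h, load CCF4-AM 2 h, add CellTiter-Glo, read luminescence after 30 min.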

Measured: AC50

Sequence of Cellular tumor antigen p53 (Homo sapiens) (P04637 whole entry, looked up): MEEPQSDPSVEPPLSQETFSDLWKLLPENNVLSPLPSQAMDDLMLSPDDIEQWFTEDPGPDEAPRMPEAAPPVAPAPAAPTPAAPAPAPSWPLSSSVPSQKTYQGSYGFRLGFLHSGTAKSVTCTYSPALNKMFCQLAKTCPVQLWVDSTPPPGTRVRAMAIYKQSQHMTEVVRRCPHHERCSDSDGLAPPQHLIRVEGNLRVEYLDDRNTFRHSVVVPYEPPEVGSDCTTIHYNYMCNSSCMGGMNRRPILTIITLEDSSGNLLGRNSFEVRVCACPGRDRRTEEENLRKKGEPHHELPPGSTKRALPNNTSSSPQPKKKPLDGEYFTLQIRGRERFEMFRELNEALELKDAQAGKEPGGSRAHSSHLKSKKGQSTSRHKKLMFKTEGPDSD

CCOP(=O)(SC(C)CC)N1CCSC1=O (centres undefined)
inactive: TIMP1, TIMP1 (gene 7076) | [1] | [2] | [3] | [4] | [5] | [6] | [7] | [8] | [9] | [10]

CCCOc1nn(C(=O)NS(=O)(=O)c2ccccc2C(=O)OC)c(=O)n1C
not listed: [3] | [9] | [14] | [15] | [16] | [17] | [18] | [19]
inactive: all other assays above

CNC(=O)Oc1cccc2c1OC(C)(C)O2
not listed: [3] | [17] | [18] | [19]
inactive: all other assays above

Cc1cc(C2CC2)nc(Nc2ccccc2)n1
active: [2] 50 µM | [6] 73.7 µM | [17] 62.2 µM | [16] 64.9 µM | [13] 72.6 µM
not listed: [3] | [8]
inactive: all other assays above

CN(C)C(=O)Nc1cccc(C(F)(F)F)c1
active: TIMP1, TIMP1 (gene 7076) 78.8 µM | [1] 81 µM
not listed: [3] | [17] | [18]
inactive: all other assays above

O=C(O)c1cc(Oc2ccc(C(F)(F)F)cc2Cl)ccc1[N+](=O)[O-]
active: [3] 22.7 µM
inactive: TIMP1, TIMP1 (gene 7076) | [1] | [2] | [4] | [5] | [6] | [7] | [8] | [9] | [10]

CSc1nnc(C(C)(C)C)c(=O)n1N
not listed: [3] | [17]
inactive: all other assays above

CCCSP(=O)(OCC)SCCC
inactive: TIMP1, TIMP1 (gene 7076) | [1] | [2] | [4] | [5] | [6] | [8] | [9] | [10]

Cc1ccn2nc(S(=O)(=O)Nc3c(F)cccc3F)nc2n1
inactive: TIMP1, TIMP1 (gene 7076) | [1] | [2] | [4] | [5] | [6] | [7] | [8] | [9] | [10]

O=[N+]([O-])c1cc(C(F)(F)F)c(Cl)c([N+](=O)[O-])c1Nc1ncc(C(F)(F)F)cc1Cl
inactive: TIMP1, TIMP1 (gene 7076) | [1] | [5] | [7] | [8] | [9]
active: [2] 23.9 µM | [3] 79.5 µM | [4] 73.6 µM | [6] 48.4 µM

CCc1cccc(CC)c1N(COC)C(=O)CCl
active: [7] 13.4 µM
inactive: TIMP1, TIMP1 (gene 7076) | [1] | [2] | [4] | [5] | [6] | [8] | [9] | [10]

CCCCSP(=O)(SCCCC)SCCCC
active: [6] 63.5 µM | [8] 7.24 µM
not listed: [3] | [18]
inactive: all other assays above

CC(Oc1cccc(Cl)c1)C(=O)O (centres undefined)
not listed: [3] | [17] | [18]
inactive: all other assays above

COP(=O)(OC)SCn1c(=O)oc2cc(Cl)cnc21
active: [1] 0.262 µM | [2] 73.4 µM | [4] 9.92 µM | [6] 74.2 µM | [15] 49.1 µM | [12] 73.7 µM | [8] 44 µM | [10] 15.3 µM
not listed: [3] | [17] | [18]
inactive: all other assays above

CCC(=NOC/C=C/Cl)C1=C(O)CC(C2CCOCC2)CC1=O (centres undefined)
not listed: [3] | [12] | [14] | [15] | [16]
inactive: all other assays above

COc1cccc(C(=O)NN(C(=O)c2cc(C)cc(C)c2)C(C)(C)C)c1C
active: [2] 12.2 µM
not listed: [3] | [12] | [15] | [16]
inactive: all other assays above

CCc1cccc(C)c1N(C(=O)CCl)C(C)COC (centres undefined)
not listed: [3]
inactive: all other assays above
